16 compounds from PubChem BioAssay (Tox21) can be followed below.

The target of assay [1] is Luciferin 4-monooxygenase (Photinus pyralis) (UniProt P08659). The assay is described as follows: qHTS assay to identify small molecule inhibitors of firefly luciferase (AID 1224835). Also: series mostly up to about 120 µM; nearly all actives have a fitted effect of over 25% in size. Summed up:
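Inhibition of purified Photinus luciferase is measured by luminescence. Substrate levels (D-luciferin, ATP) sit at their KM values. Each compound is tested in a concentration series.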
(In qHTS, concentration-response curves come from the screen itself.)

The nature of assay [2]: qHTS assay to identify small molecule agonists of the constitutive androstane receptor (CAR) signaling pathway - cell viability counter screen (AID 1224836). Also: series mostly up to about 92 µM; nearly all actives have a fitted effect of over 45% in size. Summed up: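 Cell viability multiplexed with the CAR agonist screen: CellTiter-Fluor fluorescence after 23 hr at 37 C. HepG2-CYP2B6-hCAR cells got compounds at 15 concentrations with PK11195 at 0.75 uM final.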
Assay [3] is described as follows: qHTS assay to identify small molecule antagonists of the constitutive androstane receptor (CAR) signaling pathway - cell viability counter screen (AID 1224837). Also: series mostly up to about 92 µM; nearly all actives have a fitted effect of over 45% in size. Summed up:
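Cells are seeded, rested 4 hr at 37 C/5% CO2, dosed with compound (15-point series) and 50 nM CITCO, incubated a further 23 hr, and then CellTiter-Fluor reagent is added before fluorescence is read. The line is HepG2 with stable hCAR and CYP2B6-2.2kb.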

Assay [4] addresses Nuclear receptor subfamily 1 group I member 3 (Homo sapiens) (UniProt Q14994). The assay is described as follows: qHTS assay to identify small molecule antagonists of the constitutive androstane receptor (CAR) signaling pathway (AID 1224838).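 Also: HepG2 cells stably expressing hCAR with CYP2B6 luciferase reporter stimulated by CITCO; nearly all actives have a fitted effect of over 40% in size.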 Summed up: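 Luminescence from a CYP2B6-2.2kb promoter reporter in hCAR-expressing HepG2 cells reflects CAR signaling. Cells received compounds at 15 concentrations and 50 nM CITCO (final), then incubated 24 h at 37 C/5% CO2.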

The target is the same in assay [5]. The assay is described as follows: qHTS assay to identify small molecule agonists of the constitutive androstane receptor (CAR) signaling pathway (AID 1224839).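 Also: HepG2 cells stably carrying human CAR and a CYP2B6 luciferase reporter; series mostly up to about 92 µM; nearly all actives have a fitted effect of over 15% in size.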 Summed up:
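Luminescent ONE-Glo read-out after 24 hr, 37 C exposure of double-stable HepG2-CYP2B6-hCAR reporter cells to a 15-point compound series, in the presence of 0.75 uM PK11195 (final).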

Assay [6] is described as follows: qHTS assay to identify small molecule antagonists of the estrogen related receptor signaling pathway with the pleiotropic PPARgamma coactivator (PGC) from Tox21 10K library - cell viability counter screen (AID 1224840; active = well fitted cell-killing curve with a large enough effect in the repeat runs, not every such curve was filed as active; also: nearly all actives have a fitted effect of over 40% in size). The method, boiled down: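 Cell viability is measured by CellTiter-Fluor fluorescence in PGC/ERR cells that receive compounds after a 6-hour attachment period and are then incubated 17.5 hours at 37 C.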

The target in assay [7] is Thyrotropin receptor (Homo sapiens) (UniProt P16473). Nature of the assay: qHTS assay to identify small molecule agonists of the thyroid stimulating hormone receptor (TSHR) signaling pathway (AID 1224843; calls by dose curve; also: nearly all actives have a fitted effect of over 45% in size). The method, boiled down:
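Agonist activity read as cAMP rise via d2/cryptate HTRF competition, 1 h room-temperature detection, in HEK293 cells expressing TSHR. Fifteen-point titrations, each run in triplicate, with a 30 min room-temperature incubation beforehand.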

Assay [8] is described as follows: qHTS assay to identify small molecule agonists of the hypoxia (HIF-1) signaling pathway - cell viability counter screen (AID 1224844; calls by dose curve; also: nearly all actives have a fitted effect of over 50% in size). The method, boiled down: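 Viability counter screen: HRE-bla ME-180 cells plated 5 hrs before compound addition, treated 17 hrs at 37C and 5% CO2, then CellTiter-Glo added after the FRET reporter read; luminescence after 30 min.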

Assay [9] is described as follows: qHTS assay to identify small molecule agonists of H2AX (AID 1224845; active = well fitted activation curve with a large enough effect in the signal ratio in the repeat runs, not every such curve was filed as active; the % refers to the signal ratio). The method, boiled down: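 Phospho-H2AX Ser139 measured by HTRF (ex 320 nm; em 665 and 620 nm) after 24 hr antibody incubation. Compounds, 15 concentrations, 0.76% DMSO, were applied to CHO-K1 cells for 3hr at 37C before lysis.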
The nature of assay [10]: qHTS assay to identify small molecule agonists of the hypoxia (HIF-1) signaling pathway (AID 1224846; active = well fitted activation curve with a large enough effect in the signal ratio in the repeat runs, not every such curve was filed as active; the % refers to the signal ratio). The method, boiled down:
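Agonist mode reporter screen. ME-180 cells stably expressing bla under HRE control received test compounds in DMSO for 17 hrs (37C, 5% CO2), and beta-lactamase activity was then detected with the CCF4-AM FRET substrate.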

The nature of assay [11]: qHTS RealTime-Glo MT Cell Viability Assay in HEK293 cells - 32 hour (AID 1224868). Also: nearly all actives have a fitted effect of over 50% in size. Also: potency is read from the fitted curve at half-maximal effect. The method, boiled down:
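Assay medium contained NanoLuc luciferase plus cell-permeant prosubstrate, added with HEK293 cells at 600 cells/well. After 5 h at 37 C/5% CO2 compounds were added; plates stayed at 37 C for 40 h with serial luminescence reads.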

Assay [12] can be described thus: A CellTox Green Cytotoxicity Assay to monitor cytotoxicity in HEK293 cells - 0 hour (AID 1224869). Also: nearly all actives have a fitted effect of over 50% in size. Summed up: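 Dead-cell fluorescence measured kinetically: asymmetric cyanine dye, HEK293, 600 cells/well, 5 h settle, 23 nL cpd/DMSO, 37 C, reads 0–40 h every 8 h.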
A short description of assay [13]: qHTS assay to identify small molecule agonists of H2AX - cell viability counter screen (AID 1224847; calls by dose curve;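 also: wild-type CHO-K1 cells; top concentration of the series differs between compounds; nearly all actives have a fitted effect of over 30% in size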). Summed up: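 Counter-screen for viability: CellTiter-Glo ATP luminescence read after 3 h compound treatment (15-point titration, 0.76% DMSO final) of CHO-K1 cells at 37C, with 30 min room-temperature reagent incubation.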
The nature of assay [14]: qHTS RealTime-Glo MT Cell Viability Assay in HepG2 cells - 24 hour (AID 1224867). Also: nearly all actives have a fitted effect of over 50% in size. Summed up:
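qHTS, HepG2, 600 cells/well, RealTime-Glo (NanoLuc + prosubstrate) added with cells; 5 h preincubation; DMSO compound addition; 37 C; luminescence at 0/8/16/24/32/40 h.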

The nature of assay [15]: qHTS assay to identify small molecule antagonists of the estrogen related receptor signaling pathway with the pleiotropic PPARgamma coactivator (PGC) from Tox21 10K library (AID 1224841; call rule not given here; also: potency is read from the fitted curve at half-maximal effect). Summed up:
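Cells stably carrying the PGC/ERR reporter, seeded at 2,000 per well, received pin-transferred compounds 6 h post-plating. Exposure lasted 18 h at 37 C. Signal: One-Glo luminescence.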

The nature of assay [16]: qHTS assay to identify small molecule agonists of the estrogen related receptor signaling pathway with the pleiotropic PPARgamma coactivator (PGC) from Tox21 10K library (AID 1224842). Also: nearly all actives have a fitted effect of over 15% in size. Summed up:
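Luminescence from One-Glo (30 min, room temperature) measured after PGC/ERR cells had 18 h at 37 C with pinned compound (23 nL in DMSO). Cells had been seeded at 2,000 per well and pre-incubated 6 h.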

Assay [17] is described as follows: qHTS assay to identify small molecule antagonists of the estrogen related receptor (ERR) signaling pathway from Tox21 library (AID 1224848). Also: nearly all actives have a fitted effect of over 50% in size. The method, boiled down:
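Luciferase luminescence (ONE-Glo, 30 min room temperature) was the read-out. Cells of the NTP-supplied ERR line, 2,000 per well, were given 6 h at 37 C before compound addition in DMSO and 18 h exposure at 37 C.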

The nature of assay [18]: qHTS assay to identify small molecule agonists of the estrogen related receptor (ERR) signaling pathway from Tox21 library (AID 1224849; calls by dose curve; also: nearly all actives have a fitted effect of over 15% in size). The method, boiled down:
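Quantitative HTS in agonist format: NTP ERR cell line, compounds transferred in DMSO after 6 h plating, 18 h incubation at 37 C, ONE-Glo luminescence endpoint.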

Results filed as inconclusive are left out. The source holds several records for some structures; these can differ, active in one and inactive in another. Calls of active or inactive are those of the source. Unless noted, calls follow the shape of the dose curve; as a rule, active = well fitted curve in the direction sought with a large enough effect in the repeat runs; inconclusive = weak or mixed curves; inactive = no such curve, though single readings can be large; an effect the other way counts as inactive or inconclusive.

Sequence of Nuclear receptor subfamily 1 group I member 3 (Homo sapiens) (Q14994 whole entry, looked up): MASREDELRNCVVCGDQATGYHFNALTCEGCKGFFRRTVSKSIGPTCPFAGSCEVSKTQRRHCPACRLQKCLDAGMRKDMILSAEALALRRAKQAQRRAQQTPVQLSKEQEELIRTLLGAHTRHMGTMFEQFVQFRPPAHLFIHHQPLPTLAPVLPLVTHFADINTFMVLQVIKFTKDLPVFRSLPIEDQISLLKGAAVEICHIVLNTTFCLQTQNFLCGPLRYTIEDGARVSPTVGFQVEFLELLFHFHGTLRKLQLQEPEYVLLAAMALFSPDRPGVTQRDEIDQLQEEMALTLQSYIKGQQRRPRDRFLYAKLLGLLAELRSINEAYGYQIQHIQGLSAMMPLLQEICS
Sequence of Luciferin 4-monooxygenase (Photinus pyralis) (P08659 whole entry, looked up): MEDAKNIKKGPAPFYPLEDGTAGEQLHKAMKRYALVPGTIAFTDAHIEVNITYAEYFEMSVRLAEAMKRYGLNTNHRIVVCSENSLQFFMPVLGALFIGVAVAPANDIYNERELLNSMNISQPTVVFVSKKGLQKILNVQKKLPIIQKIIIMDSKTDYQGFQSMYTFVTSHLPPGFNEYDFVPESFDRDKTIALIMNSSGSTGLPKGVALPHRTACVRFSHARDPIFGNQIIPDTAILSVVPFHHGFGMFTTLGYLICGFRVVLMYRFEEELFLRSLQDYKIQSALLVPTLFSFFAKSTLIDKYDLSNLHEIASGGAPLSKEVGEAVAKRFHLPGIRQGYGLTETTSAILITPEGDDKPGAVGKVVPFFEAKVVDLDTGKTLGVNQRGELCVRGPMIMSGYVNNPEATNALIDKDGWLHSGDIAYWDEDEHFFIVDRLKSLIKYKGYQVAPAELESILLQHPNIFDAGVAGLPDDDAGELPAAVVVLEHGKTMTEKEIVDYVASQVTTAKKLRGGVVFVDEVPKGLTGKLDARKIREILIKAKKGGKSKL
Sequence of Thyrotropin receptor (Homo sapiens) (P16473 whole entry, looked up): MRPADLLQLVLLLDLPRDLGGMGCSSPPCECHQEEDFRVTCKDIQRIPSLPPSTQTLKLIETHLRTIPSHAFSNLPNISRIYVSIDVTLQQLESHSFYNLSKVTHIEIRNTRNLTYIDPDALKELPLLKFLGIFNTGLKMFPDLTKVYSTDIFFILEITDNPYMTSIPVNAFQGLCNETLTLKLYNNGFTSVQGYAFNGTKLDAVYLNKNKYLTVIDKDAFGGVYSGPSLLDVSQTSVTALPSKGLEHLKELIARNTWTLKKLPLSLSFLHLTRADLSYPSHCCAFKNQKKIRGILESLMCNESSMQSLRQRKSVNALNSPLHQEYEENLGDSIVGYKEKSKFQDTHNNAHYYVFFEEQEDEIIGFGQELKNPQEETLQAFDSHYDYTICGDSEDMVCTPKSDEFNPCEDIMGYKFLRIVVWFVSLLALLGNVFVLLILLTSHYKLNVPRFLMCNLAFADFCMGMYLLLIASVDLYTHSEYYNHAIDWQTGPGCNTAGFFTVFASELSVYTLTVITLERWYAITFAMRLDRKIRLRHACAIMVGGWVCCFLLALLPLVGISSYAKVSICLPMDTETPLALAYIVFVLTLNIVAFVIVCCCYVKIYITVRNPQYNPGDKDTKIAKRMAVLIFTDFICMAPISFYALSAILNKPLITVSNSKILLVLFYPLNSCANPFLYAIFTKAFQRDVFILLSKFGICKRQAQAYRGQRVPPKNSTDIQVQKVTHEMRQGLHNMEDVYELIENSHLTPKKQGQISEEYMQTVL

On to `O=C(O)c1ccc(S(=O)(=O)N(Cl)Cl)cc1`, for which the Potency entry in assay [1], in assay [2], in [3], in assay [5] and in assay [6] was “inactive” in each case. Moreover, the compound was classed as inactive in [4], in assay [7], in assay [8], in assay [9], in assay [10] and in assay [12]. Also, in assay [11], the Potency was 49.3 µM (active) and inactive.

Turning to `CN/C(=C\[N+](=O)[O-])NCCSCc1csc(CN(C)C)n1`, the Potency result in [2], in [5], in [6] and in [11] was “inactive” each time. Further, the outcome in [4], in assay [7], in assay [8], in [9], in assay [13] and in [12] was inactive.

In the case of `CCOCCOCCOCCO`, the Potency entry in assay [1], in assay [2], in assay [5], in assay [6], in assay [14] and in assay [11] was “inactive” in each case. For the same compound, the result in assay [4], in [8], in [9], in assay [10] and in [12] was inactive.

In the case of `COC(=O)CCCC(=O)OC`, the Potency result in [1], in assay [2], in [3], in assay [5], in assay [6] and in assay [11] was “inactive” in each case. Moreover, the result in [4], in [7], in [8], in [9], in [10] and in assay [12] was inactive.

Regarding `COC(=O)c1cccnc1`, the Potency result in assay [1], in assay [2], in assay [5], in assay [6], in [15] and in assay [11] was “inactive” throughout. The compound was classed as inactive in [4], in assay [16], in [7], in [8], in assay [9] and in assay [10]. Moreover, the call in assay [17], in assay [18] and in assay [12] was inactive.

Consider `CC(C)CCCCCCCOC(=O)CCCCC(=O)OCCCCCCCC(C)C`, for which the Potency result in assay [1], in assay [2], in [5], in [6], in [14] and in assay [11] was “inactive” throughout. Moreover, the compound was classed as inactive in assay [4], in assay [7], in [8], in assay [9], in assay [10] and in [13]. For the same compound, the call in assay [12] was inactive.

`Cc1ccc(S(=O)(=O)N=C=O)cc1`: the Potency result in assay [1], in [2], in assay [3], in assay [6], in assay [15] and in assay [11] was “inactive” each time. Further, the call in [16], in assay [7], in assay [8], in [9], in assay [10] and in assay [17] was inactive. The call in assay [18] and in [12] was inactive.

As to `Cc1ccc2ncccc2c1`, the Potency result in assay [1], in assay [2], in assay [5], in assay [6], in assay [15] and in [11] was “inactive” in each case. Further, the compound was classed as inactive in assay [4], in [16], in [7], in [8], in assay [9] and in assay [10]. The call in assay [13], in [17], in assay [18] and in [12] was inactive.

`CC1(C)NC(=O)NC1=O`: the Potency result in [1], in assay [2], in [5], in assay [6], in assay [15] and in assay [14] was “inactive” throughout. In addition, in assay [11], the Potency entry was “inactive”. The outcome in assay [4], in [16], in [8], in assay [9], in assay [10] and in [13] was inactive. Further, the outcome in [17], in assay [18] and in assay [12] was inactive.

For `CC(=O)Oc1ccc(C)cc1`, the Potency result in assay [1], in assay [2], in assay [6], in assay [14] and in [11] was “inactive” in each case. Also, the result in assay [8], in assay [9], in assay [10], in [13] and in assay [12] was inactive.

Consider `C=C(C)CNCC`, for which the Potency entry in assay [1], in [2], in assay [3], in [6], in [15] and in assay [14] was “inactive” in each case. Moreover, the Potency entry in [11] was “inactive”. The call in assay [4], in [16], in assay [7], in assay [8], in assay [9] and in [10] was inactive. For the same compound, the compound was classed as inactive in assay [13], in [17], in assay [18] and in [12].

In the case of `CC(CCl)OP(=O)(OC(C)CCl)OC(C)CCl` (stereo not drawn), the Potency entry in assay [1], in assay [2], in [3], in [6], in assay [14] and in assay [11] was “inactive” each time. Besides, the compound was called inactive in [4], in [16], in assay [7], in [8], in assay [9] and in [10]. Further, the compound was classed as inactive in assay [13], in assay [17], in [18] and in assay [12]. For the same compound, in assay [15], the Potency was 38.6 µM (active) and inactive.

Consider `CN(C)c1ccc(O)c2c1C[C@H]1C[C@H]3[C@H](N(C)C)C(=O)C(C(N)=O)=C(O)[C@@]3(O)C(=O)C1=C2O`, for which the Potency entry in assay [1], in assay [2], in assay [5], in [6], in [14] and in assay [11] was “inactive” each time. The outcome in assay [4], in [8], in assay [9], in assay [10], in assay [13] and in assay [12] was inactive.

As to `C=CCCCCCCCCC(=O)O`, the Potency result in assay [1], in assay [2], in [6], in [14] and in [11] was “inactive” throughout. Besides, the compound was classed as inactive in [7], in [8], in assay [9], in assay [10] and in assay [12].

For `CC(C)(C)c1cc(Cc2cc(C(C)(C)C)c(O)c(C(C)(C)C)c2)cc(C(C)(C)C)c1O`, the Potency result in assay [1], in [2], in assay [3], in assay [5], in assay [6] and in [14] was “inactive” in each case. In assay [11], the Potency entry was “inactive”. The result in assay [4], in [8], in assay [9], in assay [10] and in assay [12] was inactive.

With `O=C(O)c1ccccc1C(=O)O`, the Potency entry in assay [1], in assay [2], in assay [5], in assay [6], in assay [14] and in assay [11] was “inactive” in each case. The compound was classed as inactive in assay [4], in assay [8], in [9], in assay [10] and in assay [12].
